Measured values reported in the supplement of paper PMC12669032.

Legend:
Experiment in all cases: growth AUC relative to DMSO control (median of replicates) (fraction); higher = more growth (less inhibition), active = hit call of the paper
Details in all cases: 20 µM; 24 h;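 active = AUC reduced over 20% with Padj below 0.05 in at least 2 of 3 replicates; inactive = otherwise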
Akkermansia muciniphila = test system: Akkermansia muciniphila
Procedure, shortened: (§1)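 Area under the growth curve was normalised to the plate median of solvent-only wells, except on the industrial chemical plate, where row and column medians were used. Curves came from gut bacterial monocultures grown anaerobically at 37 °C in mGAM with 20 µM compound (1% DMSO), starting at OD600 0.05 and read at OD600 every hour for 24 h. The minimum OD of each curve was set to 0, and values are medians of three biological replicates grown on separate days.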

Bacteroides caccae = test system: Bacteroides caccae
Procedure, shortened: as §1

Bacteroides clarus = test system: Bacteroides clarus
Procedure, shortened: as §1

Bacteroides dorei = test system: Bacteroides dorei
Procedure, shortened: as §1

Bacteroides stercoris = test system: Bacteroides stercoris
Procedure, shortened: as §1

[1] = test system: Bacteroides thetaiotaomicron
Procedure, shortened: as §1

Bacteroides uniformis = test system: Bacteroides uniformis
Procedure, shortened: as §1

[2] = test system: Bifidobacterium longum subsp. longum
Procedure, shortened: as §1

Clostridium difficile = test system: Clostridium difficile
Procedure, shortened: as §1

Collinsella aerofaciens = test system: Collinsella aerofaciens
Procedure, shortened: as §1

Coprococcus comes = test system: Coprococcus comes
Procedure, shortened: as §1

Escherichia coli ED1a = test system: Escherichia coli ED1a
Procedure, shortened: as §1

Escherichia coli IAI1 = test system: Escherichia coli IAI1
Procedure, shortened: as §1

Eubacterium rectale = test system: Eubacterium rectale
Procedure, shortened: as §1

[3] = test system: Fusobacterium nucleatum subsp. animalis
Procedure, shortened: as §1

Lactobacillus gasseri = test system: Lactobacillus gasseri
Procedure, shortened: as §1

Lactobacillus paracasei = test system: Lactobacillus paracasei
Procedure, shortened: as §1

Odoribacter splanchnicus = test system: Odoribacter splanchnicus
Procedure, shortened: as §1

[4] = test system: Parabacteroides distasonis
Procedure, shortened: as §1

Parabacteroides merdae = test system: Parabacteroides merdae
Procedure, shortened: as §1

Measured: growth AUC

COP(=S)(OC)SCn1nnc2ccccc2c1=O
inactive: Akkermansia muciniphila 1.09 | Bacteroides caccae 0.98 | Bacteroides clarus 0.977 | Bacteroides dorei 0.877 | Bacteroides stercoris 0.883 | [1] 0.969 | Bacteroides uniformis 0.986 | [2] 0.949 | Clostridium difficile 0.931 | Collinsella aerofaciens 0.941 | Coprococcus comes 0.997 | Escherichia coli ED1a 0.957 | Escherichia coli IAI1 0.968 | Eubacterium rectale 1.07 | [3] 0.916 | Lactobacillus gasseri 0.929 | Lactobacillus paracasei 0.968 | Odoribacter splanchnicus 0.902 | [4] 0.787 | Parabacteroides merdae 0.944

CN(C)C(=O)Nc1cccc(C(F)(F)F)c1
inactive: Akkermansia muciniphila 0.966 | Bacteroides caccae 0.97 | Bacteroides clarus 0.983 | Bacteroides dorei 0.991 | Bacteroides stercoris 0.911 | [1] 0.967 | Bacteroides uniformis 1.02 | [2] 0.961 | Clostridium difficile 1.02 | Collinsella aerofaciens 0.997 | Coprococcus comes 0.965 | Escherichia coli ED1a 1.01 | Escherichia coli IAI1 0.986 | Eubacterium rectale 1.01 | [3] 1.05 | Lactobacillus gasseri 1.05 | Lactobacillus paracasei 0.985 | Odoribacter splanchnicus 1.07 | [4] 0.961 | Parabacteroides merdae 1

N#Cc1c[nH]cc1-c1cccc(Cl)c1Cl
inactive: Akkermansia muciniphila 0.905 | Bacteroides caccae 0.819 | Bacteroides clarus 0.9 | Bacteroides dorei 0.871 | Bacteroides stercoris 0.884 | [1] 0.835 | Bacteroides uniformis 0.816 | [2] 1.09 | Clostridium difficile 0.901 | Collinsella aerofaciens 0.935 | Coprococcus comes 0.948 | Escherichia coli ED1a 1.01 | Escherichia coli IAI1 0.981 | Eubacterium rectale 1.06 | [3] 0.797 | Lactobacillus gasseri 1.06 | Lactobacillus paracasei 1.07 | Odoribacter splanchnicus 0.732 | [4] 0.804 | Parabacteroides merdae 0.941

COC[C@H](C)N(C(=O)CCl)c1c(C)csc1C
inactive: Akkermansia muciniphila 1.08 | Bacteroides caccae 1 | Bacteroides clarus 0.983 | Bacteroides dorei 0.951 | Bacteroides stercoris 0.95 | [1] 1 | Bacteroides uniformis 0.981 | [2] 1.04 | Clostridium difficile 0.976 | Collinsella aerofaciens 1 | Coprococcus comes 1 | Escherichia coli ED1a 0.985 | Escherichia coli IAI1 0.981 | Eubacterium rectale 1.17 | [3] 0.988 | Lactobacillus gasseri 0.922 | Lactobacillus paracasei 0.95 | Odoribacter splanchnicus 0.976 | [4] 0.963 | Parabacteroides merdae 0.956

CCCOC(=O)c1ccccc1C(=O)OCCC
inactive: Akkermansia muciniphila 1.16 | Bacteroides caccae 1.04 | Bacteroides clarus 1.03 | Bacteroides dorei 0.983 | Bacteroides stercoris 1.18 | [1] 0.992 | Bacteroides uniformis 0.989 | [2] 1.05 | Clostridium difficile 0.999 | Collinsella aerofaciens 1.01 | Coprococcus comes 1.11 | Escherichia coli ED1a 1.02 | Escherichia coli IAI1 1.05 | Eubacterium rectale 1.1 | [3] 1.15 | Lactobacillus gasseri 0.999 | Lactobacillus paracasei 1.09 | Odoribacter splanchnicus 0.698 | [4] 0.953 | Parabacteroides merdae 0.993

c1ccc2c(c1)cc1ccc3cccc4ccc2c1c34
inactive: Akkermansia muciniphila 1.01 | Bacteroides caccae 0.957 | Bacteroides clarus 0.94 | Bacteroides dorei 0.956 | Bacteroides stercoris 0.978 | [1] 1 | Bacteroides uniformis 0.957 | [2] 1.09 | Clostridium difficile 0.983 | Collinsella aerofaciens 1.03 | Coprococcus comes 1 | Escherichia coli ED1a 1.02 | Escherichia coli IAI1 1 | Eubacterium rectale 0.971 | [3] 0.951 | Lactobacillus gasseri 1.04 | Lactobacillus paracasei 0.967 | Odoribacter splanchnicus 0.932 | [4] 0.994 | Parabacteroides merdae 0.974

O=C(O)COc1ccc(Cl)cc1Cl
inactive: Akkermansia muciniphila 0.866 | Bacteroides caccae 1.03 | Bacteroides clarus 0.979 | Bacteroides dorei 0.996 | Bacteroides stercoris 0.986 | [1] 1 | Bacteroides uniformis 0.998 | [2] 1 | Clostridium difficile 1.02 | Collinsella aerofaciens 0.988 | Coprococcus comes 1.02 | Escherichia coli ED1a 1.01 | Escherichia coli IAI1 0.991 | Eubacterium rectale 0.943 | [3] 0.947 | Lactobacillus gasseri 1.08 | Lactobacillus paracasei 1.05 | Odoribacter splanchnicus 0.958 | [4] 0.988 | Parabacteroides merdae 0.982

C[C@H]1[C@H](c2ccc(Cl)cc2)SC(=O)N1C(=O)NC1CCCCC1
inactive: Akkermansia muciniphila 0.988 | Bacteroides caccae 0.91 | Bacteroides clarus 0.965 | Bacteroides dorei 0.945 | Bacteroides stercoris 1.13 | [1] 0.952 | Bacteroides uniformis 0.943 | [2] 0.923 | Clostridium difficile 0.987 | Collinsella aerofaciens 0.928 | Coprococcus comes 1.03 | Escherichia coli ED1a 1 | Escherichia coli IAI1 0.996 | Eubacterium rectale 1.05 | [3] 1.07 | Lactobacillus gasseri 0.791 | Lactobacillus paracasei 1.03 | Odoribacter splanchnicus 0.832 | [4] 0.725 | Parabacteroides merdae 0.947

COP(=S)(OC)Oc1ccc(S(C)(=O)=O)c(C)c1
inactive: Akkermansia muciniphila 0.98 | Bacteroides caccae 0.994 | Bacteroides clarus 1 | Bacteroides dorei 0.974 | Bacteroides stercoris 1.04 | [1] 0.994 | Bacteroides uniformis 0.964 | [2] 0.831 | Clostridium difficile 0.985 | Collinsella aerofaciens 1.01 | Coprococcus comes 1.03 | Escherichia coli ED1a 0.991 | Escherichia coli IAI1 0.985 | Eubacterium rectale 1 | [3] 1.1 | Lactobacillus gasseri 0.901 | Lactobacillus paracasei 1.01 | Odoribacter splanchnicus 1.03 | [4] 0.987 | Parabacteroides merdae 0.993

CNC(=O)Oc1cc(C)cc(C(C)C)c1
inactive: Akkermansia muciniphila 0.995 | Bacteroides caccae 0.969 | Bacteroides clarus 0.982 | Bacteroides dorei 0.973 | Bacteroides stercoris 0.938 | [1] 0.967 | Bacteroides uniformis 1.04 | [2] 1.19 | Clostridium difficile 0.93 | Collinsella aerofaciens 0.952 | Coprococcus comes 1.01 | Escherichia coli ED1a 0.959 | Escherichia coli IAI1 0.957 | Eubacterium rectale 1.04 | [3] 0.907 | Lactobacillus gasseri 0.889 | Lactobacillus paracasei 0.974 | Odoribacter splanchnicus 1.11 | [4] 0.979 | Parabacteroides merdae 0.992

CC1(C)C(C=C(Cl)Cl)C1C(=O)OC(C#N)c1ccc(F)c(Oc2ccccc2)c1 (mixture of isomers)
inactive: Akkermansia muciniphila 1.08 | Bacteroides caccae 1 | Bacteroides clarus 1.01 | Bacteroides dorei 0.995 | Bacteroides stercoris 0.95 | [1] 1.01 | Bacteroides uniformis 0.98 | [2] 0.975 | Clostridium difficile 0.979 | Collinsella aerofaciens 0.947 | Coprococcus comes 0.981 | Escherichia coli ED1a 0.956 | Escherichia coli IAI1 0.991 | Eubacterium rectale 1.06 | [3] 0.95 | Lactobacillus gasseri 0.782 | Lactobacillus paracasei 0.98 | Odoribacter splanchnicus 0.95 | [4] 0.96 | Parabacteroides merdae 0.937

CC(C)C(C(=O)OC(C#N)c1cccc(Oc2ccccc2)c1)c1ccc(OC(F)F)cc1 (stereo not given)
inactive: Akkermansia muciniphila 0.959 | Bacteroides caccae 0.981 | Bacteroides clarus 0.956 | Bacteroides dorei 1.02 | Bacteroides stercoris 1.08 | [1] 0.987 | Bacteroides uniformis 1.01 | [2] 0.965 | Clostridium difficile 1.01 | Collinsella aerofaciens 1.01 | Coprococcus comes 1.02 | Escherichia coli ED1a 0.998 | Escherichia coli IAI1 0.979 | Eubacterium rectale 0.848 | [3] 0.968 | Lactobacillus gasseri 1.01 | Lactobacillus paracasei 1.02 | Odoribacter splanchnicus 1.07 | [4] 0.983 | Parabacteroides merdae 0.971

COc1cc(OC)nc(NC(=O)NS(=O)(=O)c2ncccc2C(F)(F)F)n1
inactive: Akkermansia muciniphila 0.985 | Bacteroides caccae 1.02 | Bacteroides clarus 0.977 | Bacteroides dorei 0.991 | Bacteroides stercoris 0.908 | [1] 1.02 | Bacteroides uniformis 1.02 | [2] 1 | Clostridium difficile 1.02 | Collinsella aerofaciens 0.972 | Coprococcus comes 1.02 | Escherichia coli ED1a 0.985 | Escherichia coli IAI1 0.998 | Eubacterium rectale 1.09 | [3] 1.04 | Lactobacillus gasseri 1.02 | Lactobacillus paracasei 0.986 | Odoribacter splanchnicus 1.09 | [4] 1.05 | Parabacteroides merdae 1.04

CCS(=O)c1c(C#N)nn(-c2c(Cl)cc(C(F)(F)F)cc2Cl)c1N (stereo not given)
inactive: Akkermansia muciniphila 0.952 | Bacteroides caccae 1.04 | Bacteroides clarus 0.996 | Bacteroides dorei 1.01 | Bacteroides stercoris 1.04 | [1] 0.961 | Bacteroides uniformis 0.959 | [2] 1.01 | Clostridium difficile 1.02 | Collinsella aerofaciens 1.01 | Coprococcus comes 0.99 | Escherichia coli ED1a 0.988 | Escherichia coli IAI1 0.995 | Eubacterium rectale 1.02 | [3] 1.04 | Lactobacillus gasseri 0.909 | Lactobacillus paracasei 1.02 | Odoribacter splanchnicus 0.971 | [4] 0.949 | Parabacteroides merdae 0.965

CC1(C)CON(Cc2ccccc2Cl)C1=O
inactive: Akkermansia muciniphila 1.11 | Bacteroides caccae 0.927 | Bacteroides clarus 1.01 | Bacteroides dorei 0.917 | Bacteroides stercoris 0.996 | [1] 0.98 | Bacteroides uniformis 0.949 | [2] 0.938 | Clostridium difficile 0.977 | Collinsella aerofaciens 0.947 | Coprococcus comes 1.01 | Escherichia coli ED1a 0.965 | Escherichia coli IAI1 1.02 | Eubacterium rectale 1.12 | [3] 1.05 | Lactobacillus gasseri 0.837 | Lactobacillus paracasei 1.05 | Odoribacter splanchnicus 0.899 | [4] 0.838 | Parabacteroides merdae 0.985

CC(Oc1cc(Cl)c(Cl)cc1Cl)C(=O)O (stereo not given)
inactive: Akkermansia muciniphila 0.958 | Bacteroides caccae 1 | Bacteroides clarus 0.949 | Bacteroides dorei 0.979 | Bacteroides stercoris 0.973 | [1] 0.99 | Bacteroides uniformis 0.987 | [2] 0.787 | Clostridium difficile 1.02 | Collinsella aerofaciens 1.01 | Coprococcus comes 0.987 | Escherichia coli ED1a 0.978 | Escherichia coli IAI1 0.953 | Eubacterium rectale 0.964 | [3] 0.889 | Lactobacillus gasseri 1.04 | Lactobacillus paracasei 1 | Odoribacter splanchnicus 1.02 | [4] 0.955 | Parabacteroides merdae 0.986
